About 1,000 (43%) of roughly 2,300 compounds were called active. The set was probably picked from earlier hits. Only a sample is shown. Unmarked numbers belong to inactive results.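 The calls were made as follows: active = compounds inhibiting the enzyme by at least 50% at 15 µM in any one of the replicates; inactive = the rest.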

Results on three compounds are retold here after PubChem BioAssay AID624325 (Sanford-Burnham Center for Chemical Genomics, 2012).

In this test the target is Fatty acid synthase (Homo sapiens) (UniProt P49327). Kind of test: inhibition of human FAS-TE enzyme activity – biochemical, fluorescence intensity, single concentration, confirmation (AID 624325).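 Also: 0% = enzyme with DMSO only and 100% = wells lacking enzyme.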 The following applies: recombinant FAS-TE, OMFH fluorogenic substrate, at 15 µM, stronger effect = higher value.
Chain of Fatty acid synthase (Homo sapiens) (P49327 whole entry, looked up): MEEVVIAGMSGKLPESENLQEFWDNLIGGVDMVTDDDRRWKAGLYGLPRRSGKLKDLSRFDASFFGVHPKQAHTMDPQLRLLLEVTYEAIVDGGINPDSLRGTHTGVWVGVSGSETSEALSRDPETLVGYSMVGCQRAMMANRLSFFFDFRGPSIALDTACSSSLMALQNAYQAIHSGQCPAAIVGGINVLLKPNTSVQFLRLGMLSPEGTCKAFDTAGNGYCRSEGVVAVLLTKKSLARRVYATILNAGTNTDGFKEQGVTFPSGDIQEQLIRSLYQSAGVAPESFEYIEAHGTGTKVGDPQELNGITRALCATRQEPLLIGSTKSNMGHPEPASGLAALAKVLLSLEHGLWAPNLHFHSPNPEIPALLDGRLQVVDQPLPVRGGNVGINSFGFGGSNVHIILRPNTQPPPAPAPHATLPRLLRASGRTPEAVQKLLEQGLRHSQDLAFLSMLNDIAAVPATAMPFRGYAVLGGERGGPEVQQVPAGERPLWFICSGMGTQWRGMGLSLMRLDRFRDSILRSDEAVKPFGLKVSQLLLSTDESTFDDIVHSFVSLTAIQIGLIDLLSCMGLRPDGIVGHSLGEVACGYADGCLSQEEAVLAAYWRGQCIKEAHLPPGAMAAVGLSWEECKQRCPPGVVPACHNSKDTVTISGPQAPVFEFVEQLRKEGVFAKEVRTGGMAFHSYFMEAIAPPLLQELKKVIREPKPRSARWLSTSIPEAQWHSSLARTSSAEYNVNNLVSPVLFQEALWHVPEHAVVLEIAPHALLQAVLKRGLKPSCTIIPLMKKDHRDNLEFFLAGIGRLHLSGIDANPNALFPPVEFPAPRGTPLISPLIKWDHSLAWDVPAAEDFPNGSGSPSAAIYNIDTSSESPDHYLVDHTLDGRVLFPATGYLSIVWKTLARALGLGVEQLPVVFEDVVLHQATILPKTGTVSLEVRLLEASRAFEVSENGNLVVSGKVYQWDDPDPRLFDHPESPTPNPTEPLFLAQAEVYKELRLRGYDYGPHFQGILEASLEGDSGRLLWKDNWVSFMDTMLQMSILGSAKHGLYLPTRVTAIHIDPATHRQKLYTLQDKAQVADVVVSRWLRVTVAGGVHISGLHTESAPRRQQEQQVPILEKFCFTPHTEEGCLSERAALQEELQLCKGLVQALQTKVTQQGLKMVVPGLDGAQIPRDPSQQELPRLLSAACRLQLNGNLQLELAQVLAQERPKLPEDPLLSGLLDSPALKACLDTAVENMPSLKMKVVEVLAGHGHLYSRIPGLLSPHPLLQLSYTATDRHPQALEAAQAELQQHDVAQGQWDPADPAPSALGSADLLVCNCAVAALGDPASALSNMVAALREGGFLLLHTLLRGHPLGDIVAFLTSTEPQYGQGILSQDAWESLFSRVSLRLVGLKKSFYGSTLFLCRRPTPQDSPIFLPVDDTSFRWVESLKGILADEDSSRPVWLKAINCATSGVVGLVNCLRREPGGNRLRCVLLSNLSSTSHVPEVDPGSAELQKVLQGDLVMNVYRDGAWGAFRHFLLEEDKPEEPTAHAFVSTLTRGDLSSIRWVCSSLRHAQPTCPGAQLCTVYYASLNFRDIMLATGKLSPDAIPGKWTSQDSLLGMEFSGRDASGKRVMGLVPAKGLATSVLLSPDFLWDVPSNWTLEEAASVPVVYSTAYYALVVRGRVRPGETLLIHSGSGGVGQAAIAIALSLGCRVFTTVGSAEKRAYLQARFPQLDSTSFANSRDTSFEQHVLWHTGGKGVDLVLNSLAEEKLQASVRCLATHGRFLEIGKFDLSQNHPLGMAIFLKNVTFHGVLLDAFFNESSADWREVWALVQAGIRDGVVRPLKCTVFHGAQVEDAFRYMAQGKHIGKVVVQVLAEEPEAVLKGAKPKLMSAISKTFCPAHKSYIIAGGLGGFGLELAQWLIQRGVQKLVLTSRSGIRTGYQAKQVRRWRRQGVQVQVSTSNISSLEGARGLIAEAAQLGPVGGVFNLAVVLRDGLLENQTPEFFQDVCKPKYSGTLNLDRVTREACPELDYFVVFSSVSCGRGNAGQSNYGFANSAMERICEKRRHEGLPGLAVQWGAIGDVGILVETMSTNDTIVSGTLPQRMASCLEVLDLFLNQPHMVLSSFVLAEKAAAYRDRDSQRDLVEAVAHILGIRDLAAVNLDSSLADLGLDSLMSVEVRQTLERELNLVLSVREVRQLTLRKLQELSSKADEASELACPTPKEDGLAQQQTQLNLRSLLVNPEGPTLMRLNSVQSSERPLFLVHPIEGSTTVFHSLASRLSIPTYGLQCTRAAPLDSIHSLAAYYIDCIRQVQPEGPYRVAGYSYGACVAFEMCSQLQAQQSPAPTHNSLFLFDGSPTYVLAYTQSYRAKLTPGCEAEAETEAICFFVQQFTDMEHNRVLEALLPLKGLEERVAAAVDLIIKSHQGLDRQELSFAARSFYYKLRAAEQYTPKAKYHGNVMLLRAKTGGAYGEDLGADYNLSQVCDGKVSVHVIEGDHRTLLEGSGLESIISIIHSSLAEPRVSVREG
As usually defined, the inhibition is the percentage by which the read-out fell short of the control. In the case of `CCOC(=O)[C@]12Cc3ccccc3[C@H]1N(C1CCCCC1)C(=O)c1cc(OC)ccc12`, the inhibition was 53% (active).

Regarding `COc1ccc(-n2nnnc2C(c2cccc3ccccc23)N2CCC(n3c(=O)[nH]c4ccccc43)CC2)cc1` (stereo not drawn), the inhibition was 34.4%.

For `COc1cccc(C(c2nnnn2-c2ccc3c(c2)OCCO3)N2CCC3(CC2)C(=O)NCN3c2ccccc2)c1OC` (stereo not drawn), the inhibition was 8.72%.
